Source: paper PMC10726135, “HNF4α isoforms regulate the circadian balance between carbohydrate and lipid metabolism in the liver”
The full ranking holds about 18,000 sequences; the median of “log2 normalized intensity” is about 0.36, and the highest 2% start at about 7.3. The sample as a whole holds a higher share of the highest values than the screen did.

Molecular target: T1, HNF4alpha8 (COS-7 nuclear extract) (Homo sapiens, UniProt P41235-5 1-452)
T1 sequence: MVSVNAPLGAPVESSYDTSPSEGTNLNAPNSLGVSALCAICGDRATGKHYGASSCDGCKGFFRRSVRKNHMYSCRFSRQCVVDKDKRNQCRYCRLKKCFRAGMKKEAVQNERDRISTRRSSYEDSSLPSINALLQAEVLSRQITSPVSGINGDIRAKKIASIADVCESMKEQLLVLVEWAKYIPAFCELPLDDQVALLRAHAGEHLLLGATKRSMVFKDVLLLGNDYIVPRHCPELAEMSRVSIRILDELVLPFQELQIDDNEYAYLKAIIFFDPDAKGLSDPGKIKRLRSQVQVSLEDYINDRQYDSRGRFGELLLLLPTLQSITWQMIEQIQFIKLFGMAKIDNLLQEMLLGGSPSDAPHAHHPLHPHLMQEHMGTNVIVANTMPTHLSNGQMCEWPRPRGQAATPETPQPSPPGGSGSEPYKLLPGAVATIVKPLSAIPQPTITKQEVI
Experiment: protein-binding microarray; COS-7 nuclear extract on double-stranded Agilent 4x180k PBM; binding buffer, salt, pH and temperature not given in the material; high values mean tight binding
Conditions: chain copies: 2; label: 3' end of strand 1 on the slide; dsDNA, one strand shown
Procedure, shortened: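 Binding signal was defined as the normalized, background-corrected gProcessedSignal reported by Agilent software. It came from nuclear extracts of COS-7 cells transiently transfected with a human HNF4α isoform expression vector, applied to a custom Agilent SurePrint G3 4x180k array. That array held ~44,000 test sequences in quadruplicate as double-stranded ~60-nt oligonucleotides, and bound HNF4α was imaged at 2-µm resolution on an Agilent G2565CA scanner.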

Sequence	binding signal
CTGCGTAACTTACAGTGCACTTTGACCGCTGCCTAGGGAGATTAGAGTATCGGTCGA	7.74 log2 normalized intensity
GCAGAGGGACAACTGAGTTACGTAATGTGTGCCTAGGGAGATTAGAGTATCGGTCGA	0.932 log2 normalized intensity
AATGTTTGTAGGGACTTTGACCCCTAAAACGCCTAGGGAGATTAGAGTATCGGTCGA	9.59 log2 normalized intensity
AGCAATACATTGAACTTTGAACACCTCTTCGCCTAGGGAGATTAGAGTATCGGTCGA	6.54 log2 normalized intensity
AAGGCTGTCACACTGGCCTTTGCCCTCGCTGCCTAGGGAGATTAGAGTATCGGTCGA	5.82 log2 normalized intensity
AGCTGACCCCAAAACCCCCAAAGGTGAGTAGCCTAGGGAGATTAGAGTATCGGTCGA	4.29 log2 normalized intensity
CATTTTTTTCCACCCTCCCCTCCCCCTCCTGCCTAGGGAGATTAGAGTATCGGTCGA	6.32 log2 normalized intensity
ATCTTTGACCTGGAGCATGACCCTTTGCAGGCCTAGGGAGATTAGAGTATCGGTCGA	3.64 log2 normalized intensity
CTTTATCCTACAAGGGAGATAAACTTTATCGCCTAGGGAGATTAGAGTATCGGTCGA	0.672 log2 normalized intensity
GGATTTTTTCTTGGACTTTGGTCATCCTTTGCCTAGGGAGATTAGAGTATCGGTCGA	7.39 log2 normalized intensity
CTAAGAGATTTGAATATGTACATGGACTTTGCCTAGGGAGATTAGAGTATCGGTCGA	6.92 log2 normalized intensity
TAGCCTTATCTCAGATGAGACTTTGGACTTGCCTAGGGAGATTAGAGTATCGGTCGA	8.64 log2 normalized intensity
GAAAGGATCTCACCCAAACCATCCCAGGCAGCCTAGGGAGATTAGAGTATCGGTCGA	3.1 log2 normalized intensity
CCCTGCCTGACCTGCCCTTTGTCCCTCCTGGCCTAGGGAGATTAGAGTATCGGTCGA	5.06 log2 normalized intensity
TACGTGACCTACTTAGTCTCCAGCCCCCAGGCCTAGGGAGATTAGAGTATCGGTCGA	4.08 log2 normalized intensity
CTAGTGTACAGGTGACCTTTGGAATGAACCGCCTAGGGAGATTAGAGTATCGGTCGA	7.75 log2 normalized intensity
CCCTCGGGCCGGGAAACGCCCTCGGCGCGCGCCTAGGGAGATTAGAGTATCGGTCGA	1.34 log2 normalized intensity
CCTGCATATCCTGACTGCTGACCTTTAAGCGCCTAGGGAGATTAGAGTATCGGTCGA	5.56 log2 normalized intensity
TTTGTCAAATGCTTCCAAGAATTTAAGAGAGCCTAGGGAGATTAGAGTATCGGTCGA	-0.862 log2 normalized intensity
TTTTAAATACCTTTTTGGGACTGATAACTTGCCTAGGGAGATTAGAGTATCGGTCGA	1.23 log2 normalized intensity
GGAATTTGGACTTCAGCCCAGGCTGATTATGCCTAGGGAGATTAGAGTATCGGTCGA	4.7 log2 normalized intensity
CCTCCTCTCTGGGTCAAAGGTCATCGCACCGCCTAGGGAGATTAGAGTATCGGTCGA	8.5 log2 normalized intensity

Sequence	binding signal
CTGTGGTCATTAATTAACTTGTGTTCAGAGGCCTAGGGAGATTAGAGTATCGGTCGA	1.07 log2 normalized intensity
GACGGGAGGAAAACTGGGCAAAGGTCAGGAGCCTAGGGAGATTAGAGTATCGGTCGA	5.58 log2 normalized intensity
GAGGAAAACCAGCTCAGTGGAAATTGTCCTGCCTAGGGAGATTAGAGTATCGGTCGA	0.989 log2 normalized intensity
AGACTCAGCATGTCTTCTGACCTTTGGCAAGCCTAGGGAGATTAGAGTATCGGTCGA	6.98 log2 normalized intensity
GTCTGTTGACCTTTGGCCAAGGGCAGTGTTGCCTAGGGAGATTAGAGTATCGGTCGA	7.73 log2 normalized intensity
GAAGGAGCACCAATGACCTTTGACCCTTCTGCCTAGGGAGATTAGAGTATCGGTCGA	11.2 log2 normalized intensity
TGATAAAGGGGGCAAAGGGCATGGGCAGCTGCCTAGGGAGATTAGAGTATCGGTCGA	4.41 log2 normalized intensity
CTGTGCAAGCCCCTGACCAAGGGTCATGCTGCCTAGGGAGATTAGAGTATCGGTCGA	3.96 log2 normalized intensity
ACAAAGAAATGTAACCTTTGGCCAATTGCAGCCTAGGGAGATTAGAGTATCGGTCGA	5.13 log2 normalized intensity
CACCTCTGCTTATCTCAACTGATTTACCTCGCCTAGGGAGATTAGAGTATCGGTCGA	0.918 log2 normalized intensity
TCATTGCCTCTGGGCTTTGATGGACATTGCGCCTAGGGAGATTAGAGTATCGGTCGA	3.92 log2 normalized intensity
GGGGCCTAGCTTGTAAAGGGTAATCTGCTTGCCTAGGGAGATTAGAGTATCGGTCGA	-0.484 log2 normalized intensity
CGGACTTTGTCCTTTGATTTTTTAAAGTAAGCCTAGGGAGATTAGAGTATCGGTCGA	5.37 log2 normalized intensity
GAAGGAGAGAGAGGGAGAGTGGCCTTTGGAGCCTAGGGAGATTAGAGTATCGGTCGA	4.12 log2 normalized intensity
TGTCTTCTGACCTTTGGCAATATCTCCCAGGCCTAGGGAGATTAGAGTATCGGTCGA	3.96 log2 normalized intensity
TGCAGTTTCCCTATTCTCAGTGATATAAAAGCCTAGGGAGATTAGAGTATCGGTCGA	0.942 log2 normalized intensity
CTGCCCTTTGGAACCTGCCCTCTGTCCCATGCCTAGGGAGATTAGAGTATCGGTCGA	4.63 log2 normalized intensity
TCCAGATCAAGGATTTTTTCTTGGACTTTGGCCTAGGGAGATTAGAGTATCGGTCGA	5.67 log2 normalized intensity
AAATCTGCCCAACCTTTGCCCCTGGAGGGAGCCTAGGGAGATTAGAGTATCGGTCGA	4.18 log2 normalized intensity
CAGTTTGGACTTTGATCCTGATGACTGCAGGCCTAGGGAGATTAGAGTATCGGTCGA	8.17 log2 normalized intensity
CCTAGCCCCACCAAACTGACAGGTTAGACTGCCTAGGGAGATTAGAGTATCGGTCGA	2.33 log2 normalized intensity
CCAGTGAGACCCATTTTGGACTTTGACCTCGCCTAGGGAGATTAGAGTATCGGTCGA	11.8 log2 normalized intensity

Sequence	binding signal
TAGAAGCAGTGGGACAAAGGTCACAGGAAAGCCTAGGGAGATTAGAGTATCGGTCGA	5.05 log2 normalized intensity
AGCCCTTATATCCACATGGGTCCAAAGTTCGCCTAGGGAGATTAGAGTATCGGTCGA	9.47 log2 normalized intensity
ATGTGGTATTAACATGTAAATATGACCTTTGCCTAGGGAGATTAGAGTATCGGTCGA	8.01 log2 normalized intensity
GCTGGGTCAAAGTGTATGCATATTTTAAGTGCCTAGGGAGATTAGAGTATCGGTCGA	2.27 log2 normalized intensity
TGCTCTCAGCACACTCTGGTACCATGGATGGCCTAGGGAGATTAGAGTATCGGTCGA	0.953 log2 normalized intensity
GGAATGTCTGACCAACCTGTCCAAAGGTCAGCCTAGGGAGATTAGAGTATCGGTCGA	8.5 log2 normalized intensity
GTTTGCATTTTAACCTTTGGCTGGTAGAGCGCCTAGGGAGATTAGAGTATCGGTCGA	4.17 log2 normalized intensity
AATATCTCAGCACATGGCAGTGTACACTAGGCCTAGGGAGATTAGAGTATCGGTCGA	0.805 log2 normalized intensity
TGCCTGCAGGAGAGAGCAAAGTCCACGCATGCCTAGGGAGATTAGAGTATCGGTCGA	6.82 log2 normalized intensity
AGAGGAAGATCTTTTTGATGACTTTGTAGGGCCTAGGGAGATTAGAGTATCGGTCGA	0.915 log2 normalized intensity
TTGAGCTGGATGACCTTTGTCCTGGCACAAGCCTAGGGAGATTAGAGTATCGGTCGA	8 log2 normalized intensity
CTTAGCAGTGGGAGACAGGCATTAACCCTTGCCTAGGGAGATTAGAGTATCGGTCGA	1.74 log2 normalized intensity
CCATTTATAAGAAACTGCTCCTGCTTGGGAGCCTAGGGAGATTAGAGTATCGGTCGA	-0.881 log2 normalized intensity
TTTTTTTTCTTAATTGCCCTTTGCCCTTTGGCCTAGGGAGATTAGAGTATCGGTCGA	9.03 log2 normalized intensity
GTCAAATCACTGAAGCGACCCCTCGAGGCAGCCTAGGGAGATTAGAGTATCGGTCGA	1.82 log2 normalized intensity
TGCCTTTGATCAGGGACCTTTGTTCCTTTAGCCTAGGGAGATTAGAGTATCGGTCGA	5 log2 normalized intensity
CATGTTTACTTTTGCAAGGTTTGTTCTTATGCCTAGGGAGATTAGAGTATCGGTCGA	1.87 log2 normalized intensity
GGTTAAAATTTATCTATTGGGTACAATGTTGCCTAGGGAGATTAGAGTATCGGTCGA	2.37 log2 normalized intensity
TTATCATGTGGTATTAACATGTAAATATGAGCCTAGGGAGATTAGAGTATCGGTCGA	1.36 log2 normalized intensity
ACTTTGACCTTGTTTTCAATGACTACCTGTGCCTAGGGAGATTAGAGTATCGGTCGA	2.13 log2 normalized intensity
TTGGACTTTGGTCATCCTTTACTTTCCCAAGCCTAGGGAGATTAGAGTATCGGTCGA	6.14 log2 normalized intensity
AATTCCCTGCAAGGACAAAGGTCATGTTTTGCCTAGGGAGATTAGAGTATCGGTCGA	7.11 log2 normalized intensity

Sequence	binding signal
AATGTCTGGAAGTTCTTCCTTAAGTCTAACGCCTAGGGAGATTAGAGTATCGGTCGA	0.865 log2 normalized intensity
GACCTTGTTTTCAATGACTACCTGTTACCCGCCTAGGGAGATTAGAGTATCGGTCGA	1.81 log2 normalized intensity
CTTGGACTTTAACCTTTAGATTACTAGGAAGCCTAGGGAGATTAGAGTATCGGTCGA	6.61 log2 normalized intensity
GCCTGTCACCCAACCTCACCTAACCACATTGCCTAGGGAGATTAGAGTATCGGTCGA	1.21 log2 normalized intensity
CCAGAGCCTCCAAAGTCCGCTTGCCTGAGGGCCTAGGGAGATTAGAGTATCGGTCGA	-0.939 log2 normalized intensity
TATTTGGATAATGTGCCCTTTGTACCTGGGGCCTAGGGAGATTAGAGTATCGGTCGA	7.72 log2 normalized intensity
GACTTTGGTTGGATTTCTTGGCTTCTCTTGGCCTAGGGAGATTAGAGTATCGGTCGA	0.989 log2 normalized intensity
CGGGTATGTGGGGCGTGTGTTAGACTTTGGGCCTAGGGAGATTAGAGTATCGGTCGA	4.91 log2 normalized intensity
TATCAGCTTTGAGACACCTGGCCAAGTACAGCCTAGGGAGATTAGAGTATCGGTCGA	-0.899 log2 normalized intensity
AGGTCATGCATAGAAGTATGTCTGGGATTTGCCTAGGGAGATTAGAGTATCGGTCGA	0.935 log2 normalized intensity
GGTTCCAGCATGGACTTCACAGCCTGTTAGGCCTAGGGAGATTAGAGTATCGGTCGA	0.147 log2 normalized intensity
TCTGATGCCATGATAAGCAGTGTGGACTTTGCCTAGGGAGATTAGAGTATCGGTCGA	7.54 log2 normalized intensity
TGCCCTATGTCCTCCAGCTCTTGGGGAACAGCCTAGGGAGATTAGAGTATCGGTCGA	0.218 log2 normalized intensity
AGGTCGCAAGCACTGGCTCTGGGGTCAAAGGCCTAGGGAGATTAGAGTATCGGTCGA	4.08 log2 normalized intensity
CCTTGACCCTTCCTCCCATTTGCTGCTCTAGCCTAGGGAGATTAGAGTATCGGTCGA	1.81 log2 normalized intensity
ACCTCCTGGGCCCAAGTGCTCCTCCCCATCGCCTAGGGAGATTAGAGTATCGGTCGA	3.58 log2 normalized intensity
ACCTGGAACTGAAAGAGACCTTTGACATCAGCCTAGGGAGATTAGAGTATCGGTCGA	5.23 log2 normalized intensity
CTGTACCCTATGCACCCCACAGTGCTGTTTGCCTAGGGAGATTAGAGTATCGGTCGA	1.71 log2 normalized intensity
ATAGCAAAAGTGACCTTTGCTCCAGTTCCCGCCTAGGGAGATTAGAGTATCGGTCGA	8.52 log2 normalized intensity
